The text below walks through data of PubChem BioAssay (NCATS).

Assay [1] is described as follows: AP1 Signaling Pathway (AID 357).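 Also: ME-180 reporter cells stimulated with EGF at its EC50 level; % is scaled to controls: 0 for no effect and ±100 for the full control effect.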 The conditions noted are these: ME-180 AP-1-bla reporter, EGF-induced, beta-lactamase ratio, 5 h. In outline:
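AP-1-bla ME-180 cells, Opti-MEM + 0.5% dialyzed FBS, plated overnight 37 °C. Cpd titration + EC50 EGF, 5 h 37 °C. CCF4 2.5 h RT; ex 405, em 460/530 ratio → %activity, AC50.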

Assay [2] deals with Cytochrome P450 1A2 (Homo sapiens) (UniProt P05177). Kind of assay: p450-cyp1a2 (AID 410; calls by dose curve; also: potency is read from the fitted curve at half-maximal effect;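 as to activity change, negative = inhibition: -100% = full effect of reference inhibitor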). The conditions noted are these: recombinant CYP1A2, luciferin-ME demethylation, luminescence; series mostly up to 57 µM. A digest of the protocol:
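Read-out is luminescence from luciferin produced by CYP1A2 demethylation of Luciferin-ME (100uM, at Km). Detection reagent stopped the 60 min NADPH-dependent reaction; signals were normalized to 57 uM furafylline.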

A short description of assay [3]: Stat Signaling Pathway (AID 446).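 Also: ME-180 cervical cancer cells given 40 pM IL-6 alongside compound; SIE-controlled beta-lactamase reporter measured as 460/530 nm FRET emission ratio; % is scaled to controls: 0 for no effect and ±100 for the full control effect.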 As to conditions: ME-180 (cervical carcinoma) SIE beta-lactamase reporter, IL-6 stimulated, 5 h. In outline:
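Overnight-plated ME-180 cells bearing a STAT Inducible Element beta-lactamase reporter; 5 h co-exposure to compound and 40 pM IL-6; values normalized to 300 pM IL-6 and 125 nM JAK inhibitor controls.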

Assay [4] addresses Mitogen-activated protein kinase 10 (Mus musculus) (UniProt Q61831). Kind of assay: JNK3 AlphaScreen Assay (AID 530).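 Also: kinase came from lysate of stimulated human HepG2 cells; signal reports phosphorylation of biotinylated GST-cJun 1-79 at Ser73 with 10 µM ATP; % is scaled to controls: 0 for no effect and ±100 for the full control effect.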 The conditions noted are these: JNK3 lysate, c-Jun phosphorylation; series mostly up to 57.1 µM. A digest of the protocol:
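Biotinylated GST-cJun(1-79) served as substrate for JNK3 in HepG2 lysates stimulated with IL-1beta and TNF-alpha. ATP was 10 uM final, pH 7.6. Ser73 phosphorylation was quantified by AlphaScreen (680 nm excitation).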
Background: Bead proximity is the source of the signal in Alpha formats.

Assay [5] has as its target 3',5'-cyclic-AMP phosphodiesterase 4B (Homo sapiens) (UniProt Q07343). Kind of assay: qHTS Assay for Inhibitors of PDE-IV (AID 607; active = well fitted activation curve with a large enough effect in the main read-out, with a control signal flat, not every such curve was filed as active; also: % of control where 0% means no effect). The conditions noted are these: HEK293 ACTOne CNG channel cells, membrane potential fluorescence; series mostly up to 22.9 µM. A digest of the protocol:
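Live HEK293 cells with a modified cyclic nucleotide-gated (CNG) channel report intracellular cAMP via membrane-potential dye fluorescence (ex 535/em 590 nm). Endogenous PDE-IV was targeted. Compounds were tested at up to 22.9 uM final; RO 20-1724 100 uM served as control.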
(In qHTS, concentration-response curves come from the screen itself.)

Assay [6] is described as follows: NFAT Signaling Pathway (AID 444).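 Also: carbachol stimulus at about its EC50 of 1 µM final; % is scaled to controls: 0 for no effect and ±100 for the full control effect.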 As to conditions: Jurkat NFAT-bla M1, carbachol, beta-lactamase ratio, 5 h; at 38 µM (top of the series) unless noted. In outline:
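Jurkat cells carrying an NFAT-driven β-lactamase reporter and co-transfected muscarinic M1 receptor were treated with compound plus carbachol (1 uM final, an EC50 level) for 5 h at 37 °C. CCF4 loading followed for 1 h at RT; 460/530 nm ratio gave %activity.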

For assay [7], the target named is Glucocorticoid receptor (Homo sapiens) (UniProt P04150). Kind of assay: GR-GFP Redistribution (AID 450;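 active = compounds whose dose series gives a full or clear partial fitted curve of increased nuclear translocation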; also: potency is read from the fitted curve at half-maximal effect). The conditions noted are these: U2OS GR-GFP nuclear translocation, laser cytometry, 2 h.
For assay [8] the target is unchanged. Kind of assay: GR-EFC Redistribution (AID 451; calls by dose curve; also: potency is read from the fitted curve at half-maximal effect). The conditions noted are these: CHO-K1 GR-EFC translocation, beta-gal luminescence, 2 h. In outline: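 CHO-K1 cells stably expressing nuclear-localized β-gal enzyme acceptor and GR fused C-terminally to the enzyme donor fragment; ligand-driven nuclear translocation restores β-gal by complementation. Compounds titrated up to 46 uM final, 2 h at 37 °C; luminescence read.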

Several values for one entry are separate records, joined by “and”; a condition that tells them apart may be missing. Equal values may be shown once. Values without a mark were called inactive. Inconclusive results are not listed. Activity calls are given as the source filed them. Unless noted, calls follow the shape of the dose curve; as a rule, active = well fitted curve in either direction with a large enough effect (not every such curve was filed as active); inconclusive = small, poorly fitted or top-dose-only effect, or another doubt; inactive = flat fitted curve, though single readings scatter.

3',5'-cyclic-AMP phosphodiesterase 4B (Homo sapiens), sequence (Q07343 whole entry, looked up): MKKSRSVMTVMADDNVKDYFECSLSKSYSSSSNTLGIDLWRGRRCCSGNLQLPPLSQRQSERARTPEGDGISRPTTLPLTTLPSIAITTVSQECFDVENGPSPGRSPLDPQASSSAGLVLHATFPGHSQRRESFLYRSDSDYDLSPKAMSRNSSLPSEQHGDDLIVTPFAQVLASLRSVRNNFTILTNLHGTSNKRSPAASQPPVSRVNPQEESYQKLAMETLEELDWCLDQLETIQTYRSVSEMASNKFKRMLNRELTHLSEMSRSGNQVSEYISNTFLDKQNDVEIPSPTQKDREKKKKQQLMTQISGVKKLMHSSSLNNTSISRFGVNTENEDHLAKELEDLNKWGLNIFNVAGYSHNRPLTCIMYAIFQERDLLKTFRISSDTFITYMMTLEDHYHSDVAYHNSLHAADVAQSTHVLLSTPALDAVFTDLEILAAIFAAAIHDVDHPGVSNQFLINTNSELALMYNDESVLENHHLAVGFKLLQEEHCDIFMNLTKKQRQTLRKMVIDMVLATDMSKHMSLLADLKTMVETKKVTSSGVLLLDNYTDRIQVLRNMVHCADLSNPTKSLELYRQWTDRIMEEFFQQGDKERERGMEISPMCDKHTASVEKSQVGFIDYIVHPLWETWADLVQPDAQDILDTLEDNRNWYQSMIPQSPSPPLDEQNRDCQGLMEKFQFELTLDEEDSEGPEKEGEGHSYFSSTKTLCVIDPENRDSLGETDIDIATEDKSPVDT
Cytochrome P450 1A2 (Homo sapiens), sequence (P05177 whole entry, looked up): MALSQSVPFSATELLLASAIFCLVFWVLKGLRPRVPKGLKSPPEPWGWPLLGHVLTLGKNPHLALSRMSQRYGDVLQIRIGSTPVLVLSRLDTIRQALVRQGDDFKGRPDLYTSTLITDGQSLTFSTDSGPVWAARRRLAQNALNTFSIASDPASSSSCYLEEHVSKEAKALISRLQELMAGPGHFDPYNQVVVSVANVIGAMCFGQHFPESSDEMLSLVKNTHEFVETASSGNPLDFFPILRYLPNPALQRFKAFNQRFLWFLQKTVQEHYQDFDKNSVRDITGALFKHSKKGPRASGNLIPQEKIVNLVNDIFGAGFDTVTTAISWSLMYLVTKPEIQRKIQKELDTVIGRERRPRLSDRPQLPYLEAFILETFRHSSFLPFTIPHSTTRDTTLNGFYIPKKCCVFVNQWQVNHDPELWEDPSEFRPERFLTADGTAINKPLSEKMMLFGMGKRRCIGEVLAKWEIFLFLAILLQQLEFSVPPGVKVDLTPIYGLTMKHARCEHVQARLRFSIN
Glucocorticoid receptor (Homo sapiens), sequence (P04150 whole entry, looked up, the tested form may be a part): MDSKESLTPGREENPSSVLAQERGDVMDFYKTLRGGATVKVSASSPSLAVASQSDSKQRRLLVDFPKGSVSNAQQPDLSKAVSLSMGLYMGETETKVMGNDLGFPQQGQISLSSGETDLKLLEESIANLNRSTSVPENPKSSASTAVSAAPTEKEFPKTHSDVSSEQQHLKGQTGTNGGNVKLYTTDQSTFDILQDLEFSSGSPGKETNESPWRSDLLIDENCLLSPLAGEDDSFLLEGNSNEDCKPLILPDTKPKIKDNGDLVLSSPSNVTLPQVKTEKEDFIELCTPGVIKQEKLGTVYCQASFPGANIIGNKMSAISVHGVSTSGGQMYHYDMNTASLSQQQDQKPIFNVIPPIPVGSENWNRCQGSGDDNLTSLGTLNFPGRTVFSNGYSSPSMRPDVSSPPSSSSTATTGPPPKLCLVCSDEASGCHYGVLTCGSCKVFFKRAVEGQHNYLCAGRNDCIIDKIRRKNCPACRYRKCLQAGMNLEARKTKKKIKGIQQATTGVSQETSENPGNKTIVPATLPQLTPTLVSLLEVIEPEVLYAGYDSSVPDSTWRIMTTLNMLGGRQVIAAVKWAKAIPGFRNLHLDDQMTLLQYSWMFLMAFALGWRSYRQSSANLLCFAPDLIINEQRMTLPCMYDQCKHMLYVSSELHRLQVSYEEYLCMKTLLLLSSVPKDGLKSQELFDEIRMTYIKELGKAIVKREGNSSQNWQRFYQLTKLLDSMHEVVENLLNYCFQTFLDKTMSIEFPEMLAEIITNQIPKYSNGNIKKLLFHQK

Turning to `NC[C@@H]1O[C@H](C23CC4CC(CC(C4)C2)C3)Cc2c1ccc(O)c2O`, in assay [1] (at 38 µM (top of the series)), the activity change, negative = inhibition is -6.97%. Besides, the Potency result in assay [2] and in assay [4] was “inactive” each time. Besides, in assay [3] (at 38 µM (top of the series)), the activity, negative = inhibition was 0.327%. The result in assay [5] was inactive.

Take `COc1ccc(/C=C/C(=O)Nc2ccccc2C(=O)O)cc1OC`: the activity change, negative = inhibition in assay [1] (at 17.2 µM (top of the series)) is -28.6%; in assay [6], 22.7% [at 17.2 µM]. The activity, negative = inhibition in assay [3] (at 17.2 µM (top of the series)) is -24.7%. Further, the Potency in assay [7] was more than 20.6 µM.

For `O=C(O)Cc1ccc(-c2ccccc2)cc1`, the activity change, negative = inhibition in assay [1] (at 17.2 µM (top of the series)) is 3.75% and 6.11%; in assay [6], -2.29% [at 17.2 µM] and -12.1% [at 17.2 µM]. Moreover, the activity, negative = inhibition in assay [3] (at 17.2 µM (top of the series)) is -10.3% and 7.71%. The Potency in assay [7] and in assay [8] was more than 20.6 µM throughout. The Potency result in assay [4] was “inactive”. For the same molecule, the outcome in assay [5] was inactive.

Regarding `OC[C@H]1O[C@@H](n2cnc3c(Nc4ccccc4)ncnc32)[C@H](O)[C@@H]1O`, the activity change, negative = inhibition in assay [1] (at 17.2 µM (top of the series)) is 0.891%; in assay [6] it was 4.47% [at 17.2 µM]. Further, the activity, negative = inhibition in assay [3] (at 17.2 µM (top of the series)) is 17.7%.

For the molecule `O=C(O)c1cc([N+](=O)[O-])ccc1NCCCc1ccccc1`, the activity change, negative = inhibition in assay [1] (at 38 µM (top of the series)) was -8.1%; in assay [6] it was 5.3%. For the same molecule, the Potency in assay [2] was 31.6 µM (active). Moreover, the activity, negative = inhibition in assay [3] (at 38 µM (top of the series)) was -16.2%. Besides, in assay [4], the Potency entry is “inactive”. Further, in assay [5], the molecule was classed as inactive.

For the molecule `OC[C@H]1O[C@@H](n2cnc3c(NC4CCCC4)ncnc32)[C@H](O)[C@@H]1O`, the activity change, negative = inhibition in assay [1] (at 17.2 µM (top of the series)) is 4.32%; in assay [6], 7.15% [at 17.2 µM]. Further, in assay [3] (at 17.2 µM (top of the series)), the activity, negative = inhibition is 15.8%. The Potency in assay [7] was more than 20.6 µM.

`Cc1c(Nc2ncccc2C(=O)O)cccc1C(F)(F)F`: the activity change, negative = inhibition was -17.9% in assay [1] (at 17.2 µM (top of the series)) and -13.1% [at 17.2 µM] in assay [6]. Besides, in assay [2], the Potency is 12.6 µM (active). The activity, negative = inhibition in assay [3] (at 17.2 µM (top of the series)) was -19.6%. Moreover, the Potency result in assay [4] is “inactive”. The molecule was called inactive in assay [5].

Consider `CN1CCc2ccccc2Cc2[nH]c3ccccc3c2CC1`, for which the activity change, negative = inhibition is 8.89% in assay [1] (at 38 µM (top of the series)) and -7.31% in assay [6]. For the same molecule, the activity, negative = inhibition in assay [3] (at 38 µM (top of the series)) was -13.2%. Besides, the Potency entry in assay [4] is “inactive”. The molecule was called inactive in assay [5].

Regarding `N=C(N)SCCc1ccc(CCSC(=N)N)cc1`, in assay [1] (at 38 µM (top of the series)), the activity change, negative = inhibition is 14.8%. In addition, the Potency result in assay [2] and in assay [4] was “inactive” in each case. Moreover, the Potency in assay [7] and in assay [8] was more than 46 µM each time. For the same molecule, the molecule was classed as inactive in assay [5].

In the case of `O=c1[nH]c2cc([N+](=O)[O-])c([N+](=O)[O-])cc2[nH]c1=O`, the activity change, negative = inhibition is -3.93% in assay [1] (at 38 µM (top of the series)) and 4.52% in assay [6]. For the same molecule, the Potency result in assay [2] and in assay [4] was “inactive” throughout. The activity, negative = inhibition in assay [3] (at 38 µM (top of the series)) was 21%. Besides, the outcome in assay [5] was inactive.

For the molecule `NC(N)=NC(=O)c1nc(Cl)c(N2CCCCCC2)nc1N`, the activity change, negative = inhibition in assay [1] (at 38 µM (top of the series)) was 21.5%. Further, the Potency in assay [2] was 1 µM (active). The activity, negative = inhibition in assay [3] (at 38 µM (top of the series)) is 1%. Besides, in assay [4], the Potency entry was “inactive”. The result in assay [5] was inactive.

For the molecule `NO`, the activity change, negative = inhibition was 6.61% in assay [1] (at 38 µM (top of the series)) and -5.23% in assay [6]. Further, the Potency result in assay [2] and in assay [4] was “inactive” in each case. Also, the activity, negative = inhibition in assay [3] (at 38 µM (top of the series)) was 11.6%. The result in assay [5] was inactive.
